The source of these data is PubChem BioAssay (NCI).

This is part of a sample that, as a whole, favours compounds with a hit. Of some 83,000 tested, about 20% had one in any assay.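 Plates (96-well) were seeded with cells, treated with compound at one concentration, and incubated for 48 hours before percent growth was determined.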 A number with no mark means an inactive call. Activity calls are given as the source filed them. Rule for the calls: active = growth percent below 10; inactive = the rest.

Among the test systems are OVCAR-5 ovarian; OVCAR-4 ovarian; IGROV1 ovarian; NCI/ADR-RES ovarian; BT-549 breast; MDA-MB-435 melanoma; HCT-116 colon; HCC-2998 colon; RPMI-8226 leukemia; OVCAR-8 ovarian; SK-OV-3 ovarian; OVCAR-3 ovarian; HS 578T breast; SW-620 colon; MCF7 breast; KM12 colon; T-47D breast.
What all share (test): NCI-60 one-dose screen, 48 h (100 = growth as untreated, 0 = no growth, -100 = all killed)
Holding throughout (conditions): 10 µM unless noted

For `C=C1CCC2C3(C)COC(c4ccccc4)OC3CCC2(C)C1C/C=C1/C(=O)OCC1O` (stereo not drawn), the growth in the assay with OVCAR-5 ovarian is 117%; with OVCAR-4 ovarian it was 66.6%; with IGROV1 ovarian it was 59.2%; with NCI/ADR-RES ovarian it was 51.5%; in the assay on BT-549 breast, 56.5%; with MDA-MB-435 melanoma, 72.8%. Also, the growth with HCT-116 colon is 38.6%; with HCC-2998 colon it was 94.1%.

On to `Cc1ncc(C(=O)Nc2ccc(CN3CCN(C)CC3)c(C(F)(F)F)c2)cc1C#Cc1c(N)ncc2ccccc12`, for which the growth in the assay with RPMI-8226 leukemia is -47.5% (active); in the assay on OVCAR-8 ovarian it was -85.7% (active); in the assay with OVCAR-5 ovarian it was -92.6% (active); in the assay with OVCAR-4 ovarian, -58.8% (active); in the assay with SK-OV-3 ovarian, -2.88% (active); in the assay with IGROV1 ovarian, -77.1% (active). Also, the growth was -68.9% (active) in the assay on OVCAR-3 ovarian; -25.5% (active) in the assay on HS 578T breast; -70% (active) in the assay on NCI/ADR-RES ovarian; -92.3% (active) in the assay with MDA-MB-435 melanoma; -60.6% (active) in the assay on SW-620 colon; -71.7% (active) in the assay with MCF7 breast. Also, the growth in the assay with HCT-116 colon was -88.2% (active); with HCC-2998 colon, -89.6% (active); in the assay on KM12 colon, -68.1% (active).

With `O=C(CN1CCN(c2cccc(Cl)c2)CC1)N1CCN(c2nnc(-c3ccc(Cl)cc3)c(-c3ccc(Cl)cc3)n2)CC1`, the growth was -33.5% (active) in the assay with RPMI-8226 leukemia; 96.3% with OVCAR-5 ovarian; 76.8% in the assay with OVCAR-4 ovarian; 105% in the assay on SK-OV-3 ovarian; 72.6% with OVCAR-3 ovarian; 61.9% with HS 578T breast. Also, the growth was 70.6% in the assay on NCI/ADR-RES ovarian; 50.1% in the assay with T-47D breast; 87.8% in the assay on BT-549 breast; 72.3% with MDA-MB-435 melanoma; 76.7% in the assay on SW-620 colon; 55.4% in the assay with MCF7 breast. The values for the growth in the assay on HCT-116 colon, with HCC-2998 colon and with KM12 colon were 53.5%, 83.6% and 57.6%, respectively.
